In ChEMBL document CHEMBL3433997, “St. Jude Leishmania screening dataset” (2016):

The compounds below were run against Solute carrier family 2, facilitated glucose transporter member 1 (Homo sapiens) (UniProt P11166) (assay: ST_JUDE_LEISH: Cytotoxicity at 2uM final concentration against transgenic Leishmania Mexicana promastigotes LmGLUT1 that are glucose transport deficient and complemented with the human glucose transporter GLUT1. Activity is measured by DNA content using SYBR green in vitro).
Sequence of Solute carrier family 2, facilitated glucose transporter member 1 (Homo sapiens) (P11166 whole entry): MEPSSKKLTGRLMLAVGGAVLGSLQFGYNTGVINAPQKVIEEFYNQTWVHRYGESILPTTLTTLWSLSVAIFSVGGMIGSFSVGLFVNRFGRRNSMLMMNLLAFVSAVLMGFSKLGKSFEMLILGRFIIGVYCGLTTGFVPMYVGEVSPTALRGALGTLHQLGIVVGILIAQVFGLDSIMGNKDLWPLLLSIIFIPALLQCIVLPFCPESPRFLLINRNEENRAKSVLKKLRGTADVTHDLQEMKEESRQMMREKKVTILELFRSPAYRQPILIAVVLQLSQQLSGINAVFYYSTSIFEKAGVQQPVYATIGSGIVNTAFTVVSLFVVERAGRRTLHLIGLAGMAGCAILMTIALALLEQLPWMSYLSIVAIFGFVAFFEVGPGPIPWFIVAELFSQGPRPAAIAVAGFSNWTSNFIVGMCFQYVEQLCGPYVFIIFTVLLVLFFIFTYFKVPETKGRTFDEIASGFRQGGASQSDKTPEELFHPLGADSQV
Format: functional
With `Cc1ccc(F)c(NC(=O)c2c(-c3c(F)cccc3Cl)noc2C)c1` the inhibition was -0.89%.
Work on `CC1=NN(c2ccc(C)c(C)c2)C(=O)C1=NNc1cccc(-c2cccc(NC(=O)OC(C)(C)C)c2)c1O` yielded an inhibition of 1.48%.
For `CC(C)(C)c1ccc(-c2ccccc2CNC(=O)c2cccc(O)c2)cc1`, the inhibition was 6.97%.
Compound `O=C(Nc1ccncc1)Nc1ccc2c(c1)CCN(C1CCC1)CC2` has an inhibition of 3.98%.
Compound `CCN(CC)CCOc1ccc(N(Cc2ccc(C(C)(C)C)cc2)C(=O)c2ccc(Cc3ccccc3)cc2)cc1OC` has an inhibition of 17.8%.
With `COc1ccc2nccc(N3CCC(CCNCc4cc5c(cn4)OCCO5)CC3)c2n1` the inhibition was -0.34%.
`c1cncc(CN2CCCN(c3ccc4c(c3)CCN(Cc3ccc(-c5ncc[nH]5)cc3)CC4)CC2)c1` showed an inhibition of 1.93%.
`Cc1ccc(CNC(=N)NC(=O)c2nc(Cl)c(NCc3ccc(Cl)cc3)nc2N)c(C)c1` showed an inhibition of -0.6%.
With `CC(C)C[C@H](Nc1ccnc(NCC2CCCCC2)n1)C(=O)Nc1ccccc1` the inhibition was 3.81%.
With `O=[N+]([O-])c1cccc(CNCC2CCN(Cc3ccc(Cl)c(Cl)c3)CC2)c1` the inhibition was 18.2%.
Compound `Cc1cc(C(=O)NCc2ccc(-c3c(C)noc3C)cc2)n(-c2ccccc2)n1` has an inhibition of 4.79%.
Work on `CCn1c(C=Cc2cc(Br)ccc2O)nc2ccccc2c1=O` yielded an inhibition of -1.02%.
For `COc1ccccc1-c1csc(C(=O)NCC2CCN(Cc3ccc(C(C)C)cc3)C2)c1` (stereo not given), the inhibition was -1.65%.
With `COc1ccc2nccc([C@@H](O)CN3CCC(NCc4cc5ccccn5n4)CC3)c2c1` the inhibition was 4.35%.
`Cc1cccc2nc(-c3ccc(-c4cccc(NC(=O)Nc5ccc(F)c(F)c5F)c4)cc3)[nH]c12` gave an inhibition of 2.29%.
